Screens (PubChem BioAssay)
Shiga toxin inh: inhibitors of Shiga toxin in Vero cells; 290,000 compounds, 9.2% hits; AID 2315; Vero cells, Shiga toxin protein synthesis inhibition reporter; inhibition, % at 38.7 µM; in the data active = inhibition mostly above about 28%, no sharp cut-off; inactive = mostly below about 43%
FBPA Giardia inh: blocks Giardia fructose-bisphosphate aldolase activity; A8B2U2; purified Giardia FBPA; Potency, µM (top dose mostly 59.6 µM), actives largely listed as inhibitors; 290,000 compounds, 0.71% hits; AID 2451; also: nearly all actives have a fitted effect of over 55% in size
Target sequence (A8B2U2 whole entry, looked up): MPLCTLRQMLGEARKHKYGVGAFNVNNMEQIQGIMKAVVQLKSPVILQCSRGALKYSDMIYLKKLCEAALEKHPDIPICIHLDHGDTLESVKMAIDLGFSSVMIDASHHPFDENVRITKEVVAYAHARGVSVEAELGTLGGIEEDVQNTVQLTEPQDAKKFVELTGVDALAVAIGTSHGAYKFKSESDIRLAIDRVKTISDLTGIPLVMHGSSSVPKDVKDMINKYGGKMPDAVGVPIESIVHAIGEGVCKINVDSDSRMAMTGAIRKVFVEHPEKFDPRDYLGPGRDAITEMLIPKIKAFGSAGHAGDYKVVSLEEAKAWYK
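40 nM FBPA preincubated 10 min at RT with compound (up to 57.5 uM final), then substrate plus GAPDH/TPI/NAD/arsenate coupling and diaphorase/resazurin added. Fluorescence read after 20 min at RT, 525/598 nm.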
NS1 inh: influenza NS1 inhibition | 270,000 compounds, 0.4% hits | Potency, µM (doses to about 46.1 µM); calls by dose curve; also: actives are rising curves; nearly all actives have a fitted effect of over 50% in size
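Read-out: OD600 growth recovery of NS1-expressing budding yeast. Cells grown overnight at 30C in -URA glucose medium, washed, resuspended and diluted 1:100 in 2% galactose assay medium, pH 6.0. Same strain lacking NS1 served as positive control.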
CHX counter: counter-screen hit for Shiga toxin inhibitors, cycloheximide; cell reporter, cycloheximide protein synthesis inhibition counterscreen; max response, %; 300,000 compounds, 12% hits; AID 2314; in the data active = max response mostly above about 13%, no sharp cut-off; inactive = mostly below about 14%; also: read at 38.3 µM for the half of the compounds with a filed dose
LmPK inhibitor: blocks Leishmania mexicana pyruvate kinase activity | Q27686 | purified LmPK, Kinase-Glo ATP luminescence, 1 h | Potency, µM (doses to about 57.5 µM), usual class: inhibitors | 290,000 compounds, 0.37% hits | AID 1721
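Purified LmPK (0.1 nM) converted ADP (0.1 mM) to ATP with PEP (0.5 mM) in imidazole buffer pH 7.2 with KCl and MgCl2, 1 h at room temperature. ATP was read by Kinase-Glo luminescence; data normalized to uninhibited and no-enzyme controls.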
Of the large screens only hits and unclear results are named; the others gave an inactive call. Shown are actives, neighbours in structure and some others; about 14% of the full set was active somewhere. Unless noted, calls follow the shape of the dose curve; as a rule, active = well fitted curve in the direction sought with a large enough effect; inconclusive = small, poorly fitted or top-dose-only effect, or another doubt; inactive = no such curve, though single readings can be large; an effect the other way counts as inactive or inconclusive.

CN1CCN(CC(=O)N2c3ccccc3Sc3cc4ccccc4cc32)CC1	none (no result: Shiga toxin inh, FBPA Giardia inh, CHX counter, LmPK inhibitor)
O=C(CN1C(=O)/C(=C/c2c(F)cccc2Cl)Oc2ccccc21)NCc1ccco1	Shiga toxin inh 77.2, CHX counter 38.6 (no result: NS1 inh)
CC(C)C(C(=O)NC1=NCCS1)c1ccc(Cl)cc1 (stereo unspecified)	none (no result: NS1 inh)
C=CCN1CCN(C(=O)c2cc3c(s2)CCCC3)CC1	CHX counter 15 (no result: FBPA Giardia inh)
Cc1ccc(C(N)=Nc2ccccc2)cc1	CHX counter 16
O=C(NC(=S)NC1CCCCCC1)c1cncc(Br)c1	Shiga toxin inh 85, CHX counter 40
O=C(NC(=S)Nc1ccccc1C(=O)O)c1ccc2ccccc2c1	FBPA Giardia inh inconclusive, CHX counter 14.7
CC12CC3OS(=O)OC3CC3C4C(C(OCc5ccccc5)C31)C42 (stereo unspecified)	none (no result: Shiga toxin inh, NS1 inh, CHX counter, LmPK inhibitor)
CC1CCN(S(=O)(=O)N2CCC(C(=O)NCCc3ccccc3)CC2)CC1	none
COc1cccc(S(=O)(=O)N2CCN(S(=O)(=O)c3ccc4c(c3)OCCO4)CC2)c1	none (no result: FBPA Giardia inh, NS1 inh, LmPK inhibitor)
CCCCCCCC/C=C\CCCCCCCC(=O)NCCCC(=O)O	none (no result: Shiga toxin inh, NS1 inh, CHX counter, LmPK inhibitor)
COc1ccc(OC2C=CC(c3ccccc3)OC2CO)c(C(C)(C)C)c1 (stereo unspecified)	none (no result: Shiga toxin inh, NS1 inh, CHX counter, LmPK inhibitor)
O=C(NCCc1ccc(F)cc1)Nc1ccccc1Cl	Shiga toxin inh 55.1, CHX counter 25.9 (no result: FBPA Giardia inh)
O=C1NC(=S)N(c2ccc(F)cc2)C(=O)/C1=C/c1ccccc1O	CHX counter 12.4
CN1/C(=C/C(=O)c2cccs2)Sc2ccccc21	FBPA Giardia inh inconclusive, CHX counter 43, LmPK inhibitor inconclusive
O=C(NC(=S)NCC1CCCO1)c1ccccc1 (stereo unspecified)	Shiga toxin inh 34, CHX counter 31
O=C(OCc1ccc(O)cc1)c1c(-c2ccsc2)oc2ccc(N3CCOCC3)cc12	none
O=C(CCc1cccc(Cl)c1)NC1CCCN(Cc2ccccc2F)C1 (stereo unspecified)	none
CCOc1ccc(NC(C)=O)cc1	none
COc1ccc(C(=O)Nc2ccc3c(c2)C(=O)c2ccccc2C3=O)cc1OC	CHX counter 31
CC(=O)C1=C(O)C(=O)N(c2ccc(Br)cn2)C1c1ccc(Br)cc1 (stereo unspecified)	Shiga toxin inh 92.7, CHX counter 20.7
C=CCOc1ccc(/C(O)=C2\C(=O)C(=O)N(CCN(C)C)C2c2cccs2)cc1 (stereo unspecified)	Shiga toxin inh 61.6
O=C(O)c1nc(NCCc2ccccc2)ncc1Cl	none
CCC(=C(CC)c1ccc(O)cc1)c1ccc(O)cc1	none (no result: Shiga toxin inh, NS1 inh, CHX counter, LmPK inhibitor)
O=C(CCNC(=O)N1CC(=O)Nc2ccccc21)Nc1ccc(Br)cc1F	none
CC(=O)Cn1ncc(N(C)Cc2ccccc2)c(Cl)c1=O	Shiga toxin inh 64, CHX counter 48
COc1ccc(NC(=O)/C=C/c2cccc(C(F)(F)F)c2)cn1	none
CCCCCCCCCCCC(CC1OC(=O)C1CCCCCC)OC(=O)C(CC(C)C)NC=O (stereo unspecified)	none (no result: Shiga toxin inh, NS1 inh, CHX counter, LmPK inhibitor)
CC(C)(C)n1ncc2c(=O)n(CC(=O)NCc3ccccc3Cl)cnc21	Shiga toxin inh 64, CHX counter 32
Cc1ccc(C2=NN3C(C(=O)c4ccccc4)Oc4ccccc4C3C2)cc1 (stereo unspecified)	Shiga toxin inh 86, CHX counter 34
Cc1csc(C(C#N)C(=O)c2cc3ccccc3o2)n1 (stereo unspecified)	Shiga toxin inh 55, CHX counter 25
NC(=O)c1ccccc1N/C=C/C(=O)c1ccccc1	Shiga toxin inh 56, CHX counter 47, LmPK inhibitor 7.9µM
Nc1nc2ccccc2cc1-c1cccs1	Shiga toxin inh 94, CHX counter 61
Cc1ccc(Cn2c(C)c3cnn(CC(=O)NC4CCCC4)c(=O)c3c2C)cc1	Shiga toxin inh 30.0, CHX counter 10.1
COCCNC(=O)C(c1ccc(O)cc1)N(Cc1cccs1)C(=O)CCC(=O)Nc1ccccn1 (stereo unspecified)	none
COc1ccc2nc(-c3cccc(N)c3)[nH]c2c1	FBPA Giardia inh inconclusive, CHX counter 18, LmPK inhibitor 22µM
O=C(NNc1cccc(Cl)n1)c1ccc(Cl)cc1Cl	CHX counter 24
CCOC(=O)C1(CCOC)CCN(Cc2ccncc2)CC1	none
CCCn1c(C)nnc1SCC(=O)NC1CCCCC1	none
COC(=O)[C@@H](NCc1cccc(CN[C@H](C(=O)OC)c2ccccc2)c1)c1ccccc1	none
O=C(Nc1nccs1)c1csc2c1CCCC2	Shiga toxin inh 88.2, CHX counter 36.1
CCc1cc(C(=O)N(C)CC(=O)N(CC(C)C)c2c(N)n(CC(C)C)c(=O)[nH]c2=O)sc1C	none
CCc1ccccc1NC(=O)c1onc(C)c1Cl	none
CCn1c(SCC(=O)c2ccc(F)cc2)nnc1-c1ccoc1C	NS1 inh inconclusive, CHX counter 30.3
CCOC(=O)Nc1nnc(-c2cccc(OC)c2)s1	CHX counter 15
O=C(N/N=C1\C2CN3CCN(C2)CC1(c1ccccc1)C3)c1ccc(F)cc1	CHX counter 23
CCCCc1cc2c(cn1)C(=O)C(C)(OC(C)=O)C(=O)C2 (stereo unspecified)	none (no result: Shiga toxin inh, NS1 inh, CHX counter)
C/C(=N\NC(=O)c1cccc([N+](=O)[O-])c1)c1cccc(NC(=O)C2CC2)c1	CHX counter 17
Cc1onc(-c2ccccc2Cl)c1C(=O)N1CCN(S(=O)(=O)c2ccc(F)c(F)c2)CC1	none
COc1cccc(CNC(=O)Cn2c(=O)n(CCC(=O)N3CCCCC3)c(=O)c3sccc32)c1	none
O=C(CCS(=O)(=O)c1ccccc1)Nc1ccccc1-c1nc2ccccc2s1	none
C/C(=N/NC(=O)c1cccs1)c1cccs1	Shiga toxin inh 75.8, CHX counter 42.7
O=C(Cn1c(O)c(/C=C2\C=Nc3ccccc32)sc1=O)Nc1ccc2c(c1)OCO2	CHX counter 29
CN(N=Nc1ccc([N+](=O)[O-])cc1)c1ccccc1	Shiga toxin inh 54, CHX counter 68
O[C@H]([C@H](O)[C@@H](O)c1nc2ccccc2[nH]1)[C@@H](O)c1nc2ccccc2[nH]1	none (no result: Shiga toxin inh, FBPA Giardia inh, CHX counter, LmPK inhibitor)
CCN(Cc1ccc(OC)c(F)c1)C(=O)c1cc2ccccc2o1	CHX counter 17.7
COc1ccc(C(=O)Nc2ccc3ccccc3c2)cc1OC	Shiga toxin inh 68, CHX counter 43
O=C(Nc1cccnc1)c1cccs1	none
Cn1c(SCC(=O)c2ccccc2)nnc1-c1ccccn1	Shiga toxin inh 113.0, CHX counter 53.4
COc1cc(CNc2ccc3[nH]c(=O)[nH]c3c2)cc(Br)c1OCC(=O)NC(C)(C)C	none
NCCC1([N+](=O)[O-])CCNCC1	none (no result: Shiga toxin inh, FBPA Giardia inh, CHX counter, LmPK inhibitor)
COc1cccc(C(=O)/C=C/Nc2cc(C)ccc2O)c1	Shiga toxin inh 88.5, CHX counter 50.7
Cc1ccc(CSc2nnc(SCC(=O)N/N=C/C=C/c3ccco3)s2)cc1	none
CC1CC1C(=O)Nc1nc(-c2ccccn2)cs1 (stereo unspecified)	CHX counter 22
O=C(Nc1ccccc1C(=O)NCc1cccnc1)c1cccc([N+](=O)[O-])c1	none
CC(C)(C)C(=O)NC(=S)NCCc1ccccc1	Shiga toxin inh 90.5, CHX counter 39.4
COc1ccc(C(C(=O)NC2CCCC2)N(C(=O)Cc2cccs2)C2CC2)cc1OC (stereo unspecified)	none
